Calls of active or inactive are those of the source.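 Rule for the calls, unless noted: active = fluorescence slope after compound addition differing from the mean of all screened samples at 99.7% confidence, in either direction; inactive = the rest.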
Key:
[1] = inhibitors of TNFa-induced NFkB p65 translocation, primary screen, imaging, HUVEC, MLSMR starter and 10KST1 sets (AID 438;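 active = inhibition above 20% together with a positive visual image hit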;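 note: compound added about 3h40 before a 20 min TNFalpha stimulation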;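 for inhibition: signal is the nuclear over cytoplasmic p65 intensity ratio per well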); settings: HUVEC TNFa-induced p65 nuclear translocation; cell count: measured here: nuclei count (cytotoxicity indicator), at 2.08 µM; inhibition: at 2 µM, stronger effect = higher value, 0% TNFa-plus-vehicle, 100% no-TNFa wells
[2] = reduction of polyQ htt aggregates in cells – imaging, exon1htt(103Q)mCFP cells, high-content imaging, primary screen (AID 483;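 active = visual image review flags a hit and inhibition of aggregation exceeds 20%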;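 note: compound exposure lasted 3 days before fixation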;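 for nuclei count: percent of the per-plate median nuclei count of sample wells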); settings: exon1htt(103Q)mCFP cell line, aggregate imaging, at 2 µM; inhibition of aggregation: stronger effect = higher value; nuclei count: measured here: cell count, toxicity
[3] = endothelial E-selectin expression blockers – imaging, HUVEC, immunofluorescence, MLSMR starter and 10KST1 sets, primary screen (AID 487;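 active = visually confirmed hit in the image check and inhibition above 20%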;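 for inhibition: signal is fraction of cell area covered by stained E-selectin grains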;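 for nuclei count: 100% = median nuclei count of all wells on the same plate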); settings: HUVEC TNFalpha-induced E-selectin immunofluorescence imaging, at 2 µM; inhibition: stronger effect = higher value; nuclei count: measured here: cell number, toxicity
[4] = biological target: Voltage-gated potassium channel subunit beta-2 (Rattus norvegicus) (UniProt P62483); test: inhibitors of rat Kvbeta2 reductase activity – biochemical, NADPH fluorescence, primary screen (AID 622;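 active = fluorescence slope higher than the sample average by over 3 SD, cut at about -0.22 in these data, passing the limit was not always enough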;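 note: slope of raw intensity against log time taken from 70 to 1610 s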); settings: recombinant KvBeta, 4-cyanobenzaldehyde reduction, at 10 µM, stronger effect = higher value
Chain of Voltage-gated potassium channel subunit beta-2 (Rattus norvegicus) (P62483 whole entry, looked up): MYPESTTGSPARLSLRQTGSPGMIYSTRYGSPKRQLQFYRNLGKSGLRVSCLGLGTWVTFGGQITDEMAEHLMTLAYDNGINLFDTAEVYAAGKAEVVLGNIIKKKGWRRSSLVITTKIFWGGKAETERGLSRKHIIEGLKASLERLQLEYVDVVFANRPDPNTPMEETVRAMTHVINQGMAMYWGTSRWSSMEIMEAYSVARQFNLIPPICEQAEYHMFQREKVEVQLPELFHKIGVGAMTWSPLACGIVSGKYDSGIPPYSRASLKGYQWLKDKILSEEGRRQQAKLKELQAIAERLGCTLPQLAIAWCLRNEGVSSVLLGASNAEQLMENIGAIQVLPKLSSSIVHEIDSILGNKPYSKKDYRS

[5] = biological target: Voltage-gated potassium channel subunit beta-2 (Rattus norvegicus) (UniProt P62483); test: enhancers of rat Kvbeta2 NADPH turnover – biochemical, NADPH fluorescence, primary screen (AID 623;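 active = NADPH fluorescence slope more negative than the mean of all samples by about 3 SD, 99.7% confidence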;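 note: fluorescence intensity change per second fitted from 20 to 320 s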); settings: Recombinant KvBeta, NADPH fluorescence decrease slope, 10 min; at 10 µM; stronger effect = lower value
[6] = biological target: Alpha-2C adrenergic receptor (Homo sapiens) (UniProt P18825); test: compounds altering alpha2C-coupled GIRK flux – cell-based, HEK293 alpha2C/GIRK1/2, thallium flux, primary screen (AID 624); settings: thallium flux BTC fluorescence, at 10 µM, actives lie on both sides;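 note: slope of fluorescence ratio to pre-addition baseline per second over 15 to 24 s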
Chain of Alpha-2C adrenergic receptor (Homo sapiens) (P18825 whole entry, looked up): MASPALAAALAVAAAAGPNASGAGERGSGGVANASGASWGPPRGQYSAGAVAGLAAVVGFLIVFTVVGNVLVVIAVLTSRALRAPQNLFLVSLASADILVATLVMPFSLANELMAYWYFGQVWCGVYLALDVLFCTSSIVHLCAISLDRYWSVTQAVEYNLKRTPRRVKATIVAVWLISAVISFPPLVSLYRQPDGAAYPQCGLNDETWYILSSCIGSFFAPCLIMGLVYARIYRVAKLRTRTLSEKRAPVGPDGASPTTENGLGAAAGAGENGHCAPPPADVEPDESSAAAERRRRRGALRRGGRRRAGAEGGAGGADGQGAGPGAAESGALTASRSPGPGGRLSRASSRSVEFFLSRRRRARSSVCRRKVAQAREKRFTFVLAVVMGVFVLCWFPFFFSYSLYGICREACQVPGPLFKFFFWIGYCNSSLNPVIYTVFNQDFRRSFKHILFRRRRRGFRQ

[7] = blockers of RIG-like receptor reporter activation – cell-based, Sendai virus stimulus, luciferase, 10K MLSCN set, TLR/RLR signaling modifier project, primary screen (AID 602276;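 active = inhibition at or above 50% at 10 µM; inactive = inhibition below 50%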;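 note: firefly luciferase from ISG56 promoter only with Renilla not read in this screen; 0% = Sendai virus plus DMSO and 100% = medium plus DMSO without virus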); settings: HEK293 RL24 IRF3 luciferase reporter, at 10 µM, stronger effect = higher value
[8] = TLR3 IRF3 reporter activation blockers – cell-based, poly I:C stimulus, luciferase, 10K MLSCN set, primary screen (AID 602277;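 active = inhibition of the reporter signal at or above 50%; inactive = inhibition below 50%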); settings: HEK293-TLR3 RL24 IRF3 luciferase reporter, at 10 µM, stronger effect = higher value

| Structure (SMILES) | cell count [1] | inhibition [1] | inhibition of aggregation [2] | nuclei count [2] | inhibition [3] | nuclei count [3] | fluorescence slope [4] | NADPH fluorescence slope [5] | slope [6] | inhibition [7] | inhibition [8] |
| --- | --- | --- | --- | --- | --- | --- | --- | --- | --- | --- | --- |
| CCOC(=O)c1c(COC(=O)c2ccco2)nc2ccccc2[n+]1[O-] | 570 | 8.9% (inactive) | 8.4% (inactive) | 107% | -31.9% (inactive) | 120% | -0.392 (inactive) | -4.6e-05 (inactive) | 0.00397 (inactive) | 17.9% (inactive) | 15.1% (inactive) |
| COc1ccc(/C=N/O)cc1COc1ccc(NC(C)=O)cc1 | 667 | 9.6% (inactive) | -10.6% (inactive) | 113% | -30.3% (inactive) | 64.4% | -0.589 (inactive) | -1.6e-05 (inactive) | 0.00667 (inactive) | 6.34% (inactive) | 10.2% (inactive) |
| C=CCn1c(COc2cccc(C)c2)nnc1SCC(=O)NC(=O)NCc1ccco1 | 365 | -10.6% (inactive) | 23.8% (inactive) | 86.7% | 6.1% (inactive) | 113% | -0.405 (inactive) | 3.1e-05 (inactive) | 0.00673 (inactive) | 16.1% (inactive) | 30.1% (inactive) |
| CC(C)Sc1nc2c(c(=O)n1-c1ccc(F)cc1)SCC2 | 384 | -5.2% (inactive) | -10.1% (inactive) | 106% | -22% (inactive) | 108% | -0.519 (inactive) | -8.5e-05 (inactive) | 0.00437 (inactive) | -15.9% (inactive) | -9.58% (inactive) |
| COc1ccc(-c2nc(C)c(C(C)=O)n2O)cc1OC | 385 | 2.7% (inactive) | 3.6% (inactive) | 102% | -127% (inactive) | 106% | -0.355 (inactive) | -2.6e-05 (inactive) | 0.00569 (inactive) | -2.76% (inactive) | 10.1% (inactive) |
| O=C(NCCN1CCOCC1)C1CCC(=O)N1Cc1ccccc1Cl (stereo unspecified) | 648 | -11.4% (inactive) | 7.5% (inactive) | 92.1% | 6.7% (inactive) | 87.7% | -0.512 (inactive) | 2e-07 (inactive) | 0.00614 (inactive) | 10.4% (inactive) | 21% (inactive) |
| CCn1nnnc1SCC(=O)Nc1nc(-c2cccs2)cs1 | 327 | -8.9% (inactive) | 9.4% (inactive) | 100% | -63.9% (inactive) | 104% | -0.491 (inactive) | -4.6e-05 (inactive) | 0.00497 (inactive) | 15.8% (inactive) | 20.5% (inactive) |
| CCC(C(=O)Nc1ncccn1)(C(F)(F)F)C(F)(F)F | 218 | 2% (inactive) | 25.4% (inactive) | 93.4% | -2.6% (inactive) | 110% | -0.499 (inactive) | 5.3e-05 (inactive) | 0.00586 (inactive) | -24.5% (inactive) | -0.327% (inactive) |
| Cc1ccccc1Cn1c(=O)c2c(nc3n2CCCN3Cc2ccccc2)n(C)c1=O | 348 | 7.4% (inactive) | 7.4% (inactive) | 97.8% | -25.1% (inactive) | 120% | -0.478 (inactive) | -7.4e-06 (inactive) | 0.00418 (inactive) | 22.9% (inactive) | 19.5% (inactive) |
| O=C(Nc1ccc(O)cc1)C1CCCN1S(=O)(=O)c1ccc(F)cc1 (stereo unspecified) | 598 | -2.1% (inactive) | -9.8% (inactive) | 90% | -33.3% (inactive) | 119% | -0.497 (inactive) | -2.5e-05 (inactive) | 0.00664 (inactive) | 8.7% (inactive) | 9.85% (inactive) |
| CC(=O)C1=C(O)C(=O)N(C2CCCCC2)C1c1ccccc1 (stereo unspecified) | 467 | -10.8% (inactive) | -19.1% (inactive) | 104% | -95.4% (inactive) | 176% | -0.448 (inactive) | -9.9e-06 (inactive) | 0.00562 (inactive) | 18.2% (inactive) | 15.5% (inactive) |
| Cc1ccc2nc(-c3ccc(S(=O)(=O)N4CCOCC4)cc3)cn2c1 | 591 | -9.3% (inactive) | -9.3% (inactive) | 96.7% | 7.4% (inactive) | 89.1% | -0.0874 (active) | 1e-05 (inactive) | 0.00713 (inactive) | 5.63% (inactive) | -13.9% (inactive) |
| COCCNC(=O)C(c1cccs1)N(C(=O)Cn1nnc2ccccc21)c1ccccc1 (stereo unspecified) | 385 | 5.9% (inactive) | 0.7% (inactive) | 98.9% | 24.6% (inactive) | 93.8% | -0.506 (inactive) | -1.1e-05 (inactive) | 0.00629 (inactive) | 10.7% (inactive) | 6.48% (inactive) |
| Cc1nnc(N(C)C(=O)c2cccnc2)s1 | 704 | -7.5% (inactive) | 8.5% (inactive) | 109% | -47.1% (inactive) | 109% | -0.547 (inactive) | 3.7e-05 (inactive) | 0.0062 (inactive) | -6.83% (inactive) | -1.4% (inactive) |
| CN(C)c1cccc(NC(=O)CCc2ccccc2)c1 | 503 | -5.1% (inactive) | -5.3% (inactive) | 106% | -7.2% (inactive) | 95.9% | -0.594 (inactive) | 9.8e-06 (inactive) | 0.00703 (inactive) | -9.67% (inactive) | -5.4% (inactive) |
| Cc1cc(N2C(=O)C(O)=C(C(=O)c3ccc(C)o3)C2c2cccs2)no1 (stereo unspecified) | 257 | -3.6% (inactive) | 13.3% (inactive) | 75.8% | 12% (inactive) | 103% | -0.42 (inactive) | -1.8e-05 (inactive) | 0.00606 (inactive) | -1.8% (inactive) | -26.2% (inactive) |
| CC(NC(=O)c1ccc2c(c1)OCO2)C(c1cccs1)N1CCOCC1 (stereo unspecified) | 462 | -6.6% (inactive) | 17.3% (inactive) | 113% | -29.4% (inactive) | 115% | -0.618 (inactive) | 2.3e-05 (inactive) | 0.00632 (inactive) | 12.6% (inactive) | 15.4% (inactive) |
| NC(=O)c1cc(-c2ccccc2)nc(N2CCOCC2)n1 | 532 | 6.7% (inactive) | -2.6% (inactive) | 91% | 25.8% (inactive) | 92.5% | -0.591 (inactive) | -4.3e-05 (inactive) | 0.00656 (inactive) | 8.52% (inactive) | 25.8% (inactive) |
| CC(C)(C)NC(=O)CN(C(=O)C1CSC(=O)C1)c1ccc2c(c1)OCCO2 (stereo unspecified) | 612 | 2.9% (inactive) | 7.5% (inactive) | 95.8% | 7.1% (inactive) | 108% | -0.362 (inactive) | -6.7e-05 (inactive) | 0.00456 (inactive) | -11.9% (inactive) | -7.89% (inactive) |
| COc1ccc(-c2nnn(CCc3nn[nH]n3)n2)cc1OC | 419 | -7.7% (inactive) | 1.4% (inactive) | 70.5% | -9.7% (inactive) | 112% | -0.561 (inactive) | -2.6e-05 (inactive) | 0.00328 (inactive) | 8.58% (inactive) | -8.87% (inactive) |
| Cc1ccccc1CN1CCN(C(=O)c2cccc(F)c2)CC1 | 284 | -13% (inactive) | 14.5% (inactive) | 91.7% | 2.5% (inactive) | 119% | -0.411 (inactive) | -1.4e-05 (inactive) | 0.00429 (inactive) | 7.31% (inactive) | 12% (inactive) |
| CC(C)c1ccc(C(O)c2cnc(C(C)C)n2C)cc1 (stereo unspecified) | 723 | 6.9% (inactive) | -27.2% (inactive) | 50.5% | -93.9% (inactive) | 106% | -0.552 (inactive) | -3.1e-05 (inactive) | 0.00678 (inactive) | -10.5% (inactive) | -5.66% (inactive) |
| NC(=O)C1(N2CCCCC2)CCN(CC(=O)Nc2cc(Cl)ccc2Cl)CC1 | 357 | -3% (inactive) | 14.8% (inactive) | 86.2% | 26.7% (inactive) | 74.8% | -0.583 (inactive) | -5.7e-05 (inactive) | 0.00416 (inactive) | -15.6% (inactive) | -7.63% (inactive) |
| COc1cc2c(C#N)c(N3CCN(c4ccccc4OC)CC3)nc(N)c2c(N)n1 | 660 | 0.7% (inactive) | -14.7% (inactive) | 99.8% | -76.6% (inactive) | 109% | -0.178 (inactive) | 1.8e-06 (inactive) | 0.00562 (inactive) | -0.302% (inactive) | -36.5% (inactive) |
| Cn1c(SCC(=O)Nc2ccc(F)cc2)nnc1-c1cccnc1 | 660 | -1.1% (inactive) | 5.2% (inactive) | 90.3% | -57.8% (inactive) | 110% | -0.578 (inactive) | -4.7e-05 (inactive) | 0.00652 (inactive) | -0.187% (inactive) | 21.7% (inactive) |
| Cc1cc(C)n(-c2ccc(N3CCOCC3)nn2)n1 | 610 | -5.2% (inactive) | -8.5% (inactive) | 100% | -27.5% (inactive) | 120% | -0.4 (inactive) | -7.8e-06 (inactive) | 0.0039 (inactive) | -5.9% (inactive) | -11.9% (inactive) |
